This is a sample that favours compounds with a hit; in the whole collection about 2.4% have one here.
D2 PAM-1 = positive allosteric modulators of human D2 dopamine receptor; AID 624464; potentiation, % (test concentration not listed); P14416; 0.23% of 360,000 active; DiscoveRx D2 beta-arrestin cells, luminescence, 90 min; 100% = 57 uM dopamine signal; in the data active = potentiation above about 50%; inconclusive = mostly about 30% to 49%
Target sequence (P14416 whole entry, looked up): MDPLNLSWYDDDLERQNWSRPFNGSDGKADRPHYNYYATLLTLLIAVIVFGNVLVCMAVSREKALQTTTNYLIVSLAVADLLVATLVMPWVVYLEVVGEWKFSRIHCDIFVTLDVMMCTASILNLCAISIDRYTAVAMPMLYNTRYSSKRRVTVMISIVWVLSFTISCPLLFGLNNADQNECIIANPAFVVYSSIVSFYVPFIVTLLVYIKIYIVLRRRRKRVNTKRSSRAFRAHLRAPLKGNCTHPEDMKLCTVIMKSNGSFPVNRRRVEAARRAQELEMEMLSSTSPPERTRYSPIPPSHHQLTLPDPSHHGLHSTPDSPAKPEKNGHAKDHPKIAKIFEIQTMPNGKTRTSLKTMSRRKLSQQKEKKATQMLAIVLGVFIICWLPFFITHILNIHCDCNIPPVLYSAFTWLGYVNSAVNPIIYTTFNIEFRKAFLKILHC
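D2 cells co-treated with compound plus 50 nM dopamine (EC20) for 90 min at 37 deg C to detect potentiation. Beta-arrestin recruitment was read as enzyme-fragment luminescence after 1 h at ambient temperature. Full response was set by 57 uM dopamine.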
D2 antag = antagonizes the human D2 dopamine receptor. AID 485344. 2% of 340,000 active. HEK293 TREx D2 cells, calcium flux, dopamine EC80. inhibition, % at 10 µM. P14416; in the data active = inhibition above about 30%; inactive = below that, where a call was filed; also: 0% is about no effect
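Calcium mobilization kinetics were recorded at 1 s intervals in tetracycline-induced HEK293 T-REx D2 cells, first for 180 s after compound addition and then 180 s after EC80 dopamine.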
D2 ag-1 = activates the human D2 dopamine receptor. DiscoveRx PathHunter D2 beta-arrestin, luminescence, 90 min; 100% = 57 uM dopamine signal. activation, % (test concentration not listed). 0.084% of 360,000 active. AID 624465; in the data active = activation above about 40%; inconclusive = between about 15% and that limit
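Agonist mode: compounds alone added to overnight-plated D2 PathHunter cells for 90 min at 37 C, with 57 uM final dopamine (EC100) defining full response. Beta-arrestin recruitment detected by chemiluminescent reagent, read after 1 h at ambient temperature.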
D2 ag-2 = D2 dopamine receptor (human) agonism; P14416; HEK293 T-REx D2 cells, calcium flux agonist mode; activation, % at 2 µM; 0.53% of 340,000 active; AID 485358;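 active = activation over 3 SD above normal in the single-dose calcium agonist read, cut at about 30% in these data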; also: 0% is about no effect
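Tetracycline-induced HEK293 Trex cells with D2 receptor force-coupled to calcium signaling, plated overnight at 30 C and loaded with no-wash calcium dye. Calcium flux read kinetically for 180 s after compound addition; responses flag agonists.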
D2 PAM-2 = D2 dopamine receptor (human) potentiation. HEK293 T-REx D2, calcium flux, EC20 dopamine potentiation. potentiation, % at 10 µM. P14416. 0.34% of 340,000 active;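 active = potentiation over 3 SD above the plate norm, cut at about 30% in these data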; also: 0% is about no effect
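Tetracycline-induced Hek293 Trex D2 cells, force-coupled to calcium, loaded with no-wash calcium dye. Compound added with 180 s kinetic read for agonism, then EC20 dopamine and a further 180 s read for potentiation.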
Starred values were filed as active, the others as inactive; ? = inconclusive; nt = not tested or not shown.

SMILES	D2 PAM-1	D2 antag	D2 ag-1	D2 ag-2	D2 PAM-2
CN(Cc1ccccc1)C(=O)c1cccc(NC(=O)c2ccco2)c1	-5	-8	-5	0	-8
CCOC(=O)N1CCN(C(=O)CSc2nnc(Cc3ccccc3)o2)CC1	3	-1	-2	1	31*
COc1cc(C2CC(=O)n3c(nc4ccccc43)S2)cc(OC)c1OC (configuration not stated)	nt	-2	nt	0	30*
CCc1ccc(-n2nc(CO)c(C(=O)NCCOC)n2)cc1	nt	nt	nt	-1	nt
CC(C)CCn1c(CN2CCN(c3cccc(Cl)c3)CC2)nc2c1c(=O)n(C)c(=O)n2C	-10	47*	2	-1	-19
COc1cc2[nH]c(=O)n(CCCC(=O)NCc3ccccc3Cl)c(=O)c2cc1OC	nt	nt	nt	0	1
O=C(CSc1nnc(-c2cccc(F)c2)o1)N1CCCC1	-4	32*	-4	0	0
Cc1noc(NS(=O)(=O)c2ccc(NC(=O)c3ccc(Br)cc3)cc2)c1C	nt	nt	nt	nt	-3
Cc1cc(C(=O)OCC(=O)NCc2ccccc2)c2ccccc2n1	-22	nt	7	nt	nt
Cc1ccc(CCNC(=O)c2cn(C)c3ccc(S(=O)(=O)N4CCCCC4)cc3c2=O)cc1	nt	nt	nt	0	-3
COCCCN1C(=O)c2ccc(C(=O)NCc3ccccn3)cc2C1=O	-15	-4	1	0	32*
Nc1ccc2nc(CCc3ccccc3)[nH]c2c1	-2	-9	-1	-1	0
COc1ccc2c(C(=O)c3ccc(C)cc3)n(Cc3ccc(C(N)=O)cc3)[n+]([O-])c2c1	-9	60*	1	-2	21
CCOC(=O)C1CCN(CC(=O)Nc2c(C(=O)OC)[nH]c3ccc(Cl)cc23)CC1	10	-12	8	0	nt
COCC(C)n1c(COc2ccccc2F)nnc1SCC(=O)c1c(N)n(C)c(=O)n(C)c1=O (configuration not stated)	-7	-7	-4	1	15
COc1cccc(-c2nc3ccccc3s2)c1O	-2	-4	-3	-1	1
OC1(c2ccc(Cl)cc2)CCN(Cc2cn[nH]c2-c2ccccc2)CC1	-14	84*	3	0	-22
CC1CC(C)CN(CCCSc2ccccc2)C1 (configuration not stated)	-38	25	-4	0	11
CCn1cc([N+](=O)[O-])c(C(=O)Nc2ccn(Cc3ccccc3F)n2)n1	-2	4	-1	0	2
CCOC(=O)C1(C)CCN1C(=O)c1cccc(Cl)c1 (configuration not stated)	4	nt	42*	nt	nt
CCOc1cc(CN2CCN(c3cccc(C(F)(F)F)c3)CC2)ccc1OC	-18	28	3	-2	-26
O=C(Nc1ccc(NC(=O)C2CC2)nc1)c1cccnc1	-15	38*	0	1	2
CCOc1ccccc1N1CCN(Cc2cc3c(cc2[N+](=O)[O-])OCO3)CC1	-25	60*	0	1	-15
COc1ccc(Cl)cc1N(C(=O)c1ccco1)C(C(=O)NC1CCCC1)c1cccnc1 (configuration not stated)	-10	4	-5	-2	-3
O=c1oc(-c2ccco2)nc2c1cnn2-c1ccccc1	-8	2	-3	1	-1
SMILES	D2 PAM-1	D2 antag	D2 ag-1	D2 ag-2	D2 PAM-2
COCc1cc(CN2CCN(CCCc3ccccc3)C(CCO)C2)ccc1OC (configuration not stated)	-12	8	-2	1	-7
N#Cc1cc2ccccc2nc1SCc1cccnc1	-9	30*	4	0	-7
c1ccc(N2CCN(c3c4c(nc5ncnn35)CCC4)CC2)cc1	4	-26	1	-1	1
COC(=O)C(NC(=O)c1ccco1)(Nc1cc(C)ccn1)C(F)(F)F (configuration not stated)	-2	-10	3	0	8
Cc1ccc2c(c1)cc1c(=O)n(CC(=O)NCc3ccco3)nc(C)n12	nt	nt	nt	0	-7
N/C(=N\OC(=O)c1ccc(Cl)c(Cl)c1)c1cccnc1	117*	-4	?	0	-9
O=C(O)c1ccccc1NS(=O)(=O)c1ccc2ccccc2c1	13	2	-2	-2	32*
COc1ccc(CN2CCN(C(=O)c3ccco3)CC2)c(OC)c1OC	60*	nt	46*	nt	nt
CSc1ccc(CCNC(=O)CN2C(=O)COc3ccc(S(=O)(=O)N4CCCC4)cc32)cc1	nt	nt	nt	-1	13
O=C(CSc1nnc2scc(-c3ccccc3)n12)c1ccc2c(c1)OCCO2	3	31*	0	-1	-8
CCOC(=O)C1(CC2CCCCO2)CCN(Cc2ccc(OC)cc2F)CC1 (configuration not stated)	-15	61*	-3	-1	-21
CCC(C)(C(=O)Nc1ccccc1C)N(C(=O)CNC(C)=O)c1ccccc1C (configuration not stated)	-7	15	-1	0	15
CC(C)=C1C2CCC1C1C(=O)N(NC(=O)COc3ccc(C(C)(C)C)cc3)C(=O)C21 (configuration not stated)	-9	32*	-2	0	3
CC1CCN(CCNC(=S)Nc2ccc(Cl)cc2)CC1	-17	31*	-3	1	-15
CC1=C(C(=O)N2CCCCCC2)CC(CC(=O)NC2CC2)C(=O)N1Cc1ccccc1 (configuration not stated)	-6	nt	-4	nt	nt
CCCc1nnc(SCC(=O)N2CCCC2)n1Cc1ccco1	0	5	0	40*	-15
COc1ccc(CNc2ncnc(N)n2)cc1	4	14	-1	1	-6
CC(C)CCNC(=O)Cc1ccccc1[N+](=O)[O-]	-10	-1	-2	0	33*
CC(=O)Nc1ccc(CN2CCN(c3cccc(C(F)(F)F)c3)CC2)cc1	-10	43*	-4	2	-19
O=c1c2cc(NC(=S)NCCCN3CCC(Cc4ccccc4)CC3)ccc2nc2n1CCCCC2	-31	52*	-3	4	-33
Cn1c(N)c(C(=O)CSc2nnnn2-c2ccccc2)c(=O)n(C)c1=O	1	39*	2	7	-13
Cc1ccc(NC(=O)CS(=O)CC(=O)N(CC(=O)NC2CCCC2)c2cc(C)ccc2C)cc1 (configuration not stated)	-17	nt	-2	nt	-9

Compound activity deposited in PubChem BioAssay by National Center for Advancing Translational Sciences (NCATS).
